High-throughput results (PubChem)
Rows were chosen to be rich in hits. Some 0.9% of all compounds tested hit in one or more screens of this group.
3CLpro inhibitor – SARS-CoV 3CLpro protease inhibition. recombinant SARS-CoV 3CLpro, quenched FRET peptide cleavage. inhibition, % at 6 µM. AID 1706. P0C6X7. actives 0.14% (n = 290,000); in the data active = inhibition above about 12%
MazF activator – increases E. coli MazEF RNase cleavage of RNA. FAM/BHQ RNA-DNA oligo cleavage fluorescence, 5 h. P0AE70. activation, % at 20 µM. actives 0.32% (n = 350,000); in the data active = activation above about 50%
Target sequence (P0AE70 whole entry, looked up): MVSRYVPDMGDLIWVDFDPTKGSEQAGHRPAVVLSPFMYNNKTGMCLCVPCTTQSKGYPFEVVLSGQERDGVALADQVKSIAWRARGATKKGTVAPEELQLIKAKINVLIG
PriA SSB inh – blocks PriA binding to SSB C-terminal tail. AlphaScreen SSBct-PriA binding, biotinylated peptide. inhibition, % at 33 µM. actives 0.6% (n = 430,000). AID 1272365; in the data active = inhibition mostly above about 37%, no sharp cut-off; inactive = mostly below about 20%;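 also: plate controls were negative control peptide for no effect and reference peptide for full effect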
Yp Topo-I inh – inhibitors of Yersinia pestis topoisomerase I; Y. pestis Topo-I cleavage product accumulation, plate reader; activity, % at 10 µM; actives 0.064% (n = 360,000); in the data active = activity above about 50%, passing the limit was not always enough
* marks the source's active call; other numbers are inactive results; i = inactive; nt = no result given; + = active, no number; ! = a repeat was not active.

SMILES | 3CLpro inhibitor | MazF activator | PriA SSB inh | Yp Topo-I inh
C1=C(c2ccc(-c3ccccc3)cc2)Nc2ncnn2C1c1ccco1 (configuration not stated) | 3 | 344* | -7 | -5
CCCN1CCCc2cc(CCNS(=O)(=O)c3ccc(CC)cc3)ccc21 | nt | nt | 51* | nt
CCN(CC)C(=O)CC(c1ccc(N(C)C)cc1)c1c(OC)cc(OC)c2ccc(=O)oc12 (configuration not stated) | nt | 7 | 13 | 19
O=C(O)c1ccnc(C(=O)O)c1 | 1 | 4 | 57* | 4
COc1ccc(S(=O)(=O)Nc2cccc(C(=O)N3CCN(c4nc5c(C)ccc(C)c5s4)CC3)c2)cc1 | nt | nt | -9 | nt
C#CCOCCOCCOCCNc1nc(N2CCOCC2)nc(N2CCN(C(=O)[C@H](Cc3cc4ccccc4[nH]3)n3cc([C@@H](N)C(C)CC)nn3)CC2)n1 (some centres not stated) | -1 | 2 | 1 | -7
O=C1CSC(=S)N1N=Cc1ccc(O)c(O)c1O | nt | nt | 100* | nt
Cc1ccccc1C(=O)Nc1sc(C)c(C)c1C(=O)c1ccccc1 | 1 | 6 | -3 | 25
CCN1CCc2c(sc(NC(=O)c3ccc(C(=O)c4ccccc4)cc3)c2C(N)=O)C1 | -8 | 274* | 15 | -8
O=C(O)c1cc(C(=O)O)cc(-c2ccc(/C=c3/sc4nc5ccccc5n4c3=O)o2)c1 | -1 | -45 | nt | nt
CCOC(=O)c1c(C)[nH]c(C2=NNC(=Nc3ccccc3OC)SC2)c1C | 3 | -14 | 54* | -3
CCSc1ccc(C(=O)Nc2nnc(Cc3cccs3)o2)cc1 | nt | nt | 36* | nt
CCN1CCc2c(sc(NC(=S)NC(=O)c3ccccc3)c2C#N)C1 | 6 | 62* | 11 | -7
COc1ccc(C(=O)/C=C2/Sc3cc4c(cc3N2C)OCO4)cc1 | -6 | -11 | -12 | -5
O=C(Cc1csc2nc(-c3ccccc3)cn12)Nc1ccc2c(c1)OCCO2 | nt | nt | 44* | nt
CCC(NC(=O)c1ccccc1NC(=O)C(C)(C)C)C(=O)N1CC(C)OC(C)C1 (configuration not stated) | nt | 52* | -10 | -6
Cn1nc(C(=O)N2CCN(CC(O)c3cccs3)CC2)ccc1=O (configuration not stated) | nt | nt | 1 | nt
O=S1(=O)N=C(NN=Cc2cccs2)c2ccccc21 | nt | nt | 55* | nt
Nc1cc(O)c2ncccc2c1 | nt | nt | 140* | nt
O=C(c1ccc(Cn2ccnc2)cc1)N1CCC(Oc2cnccn2)CC1 | nt | nt | -4 | nt
CCc1ccc(Nc2n[n+](-c3ccccc3)c(-c3ccc(SC)cc3)s2)cc1 | 3 | -15 | 66* | -5
Cc1ccc(OCCn2cc(/C=C(\C#N)C(=O)NCC3CCCO3)c3ccccc32)cc1 (configuration not stated) | -6 | 57* | -17 | -2
CCCN1CCCc2cc(CCNC(=O)C(=O)NCc3ccccc3Cl)ccc21 | nt | nt | -19 | nt
Cc1c(C(=O)NCC#CCOc2ccccc2C(N)=O)cnn1-c1ccccc1 | nt | nt | -11 | nt
O=C(NCc1ccco1)c1cc(-c2cccs2)nc2ccccc12 | 0 | + | 9 | 1
SMILES | 3CLpro inhibitor | MazF activator | PriA SSB inh | Yp Topo-I inh
CC[n+]1c(/C=C/N(C)c2ccccc2)sc2ccc(Cl)cc21 | -1 | 19 | -2 | 12
COc1ccc(NC(=S)Nc2cccc3cnccc23)cc1 | 2 | 70* | 16 | -2
C=CCOc1c(Br)cc(/C=C2\SC(=Nc3ccccc3)NC2=O)cc1OC | 0 | 11 | -6 | 57*
COCCn1c(SCc2cccc([N+](=O)[O-])c2)nc2cc(C(=O)NC(C)C)ccc2c1=O | nt | nt | 6 | nt
CCCN1CCCc2cc(CCNS(=O)(=O)Cc3ccccc3Cl)ccc21 | nt | nt | 72* | nt
COc1ccc2nc(-n3nc(C)cc3NC(=O)c3ccc4c(c3)CCCC4)sc2c1 | nt | nt | -3 | nt
Cc1ccc(S(=O)(=O)Cc2ccc(C(=O)OCc3ccccc3)cc2)cc1 | 3 | -1 | 1 | 37
CC(=O)c1c(C)oc2c1cc(NS(=O)(=O)c1ccc(C(=O)O)cc1)c1ccccc12 | 7 | 79* | -4 | 3
O=C(NCCn1nc(-c2cccs2)n(C2CC2)c1=O)Nc1cccs1 | nt | nt | -3 | nt
O=C(Nc1nc(-c2ccccn2)cs1)C1(n2cnnn2)CCCCC1 | nt | nt | 158* | nt
CC1(C)CC(=O)C=C(c2ccc(COC(=O)c3ccccc3)cc2)C1=O | nt | -8 | nt | 10
O=C(CCS(=O)(=O)c1ccc(F)cc1)Nc1onc2c1CCC2 | nt | nt | 1 | nt
CN1/C(=C/C(=S)NC(=O)C2(C)CC2(Cl)Cl)C(C)(C)c2ccccc21 (configuration not stated) | 3 | 16 | 71* | 7
O=S(=O)(NCC1(c2ccc(F)cc2)CC1)c1cccc2ccccc12 | nt | nt | -20 | nt
COc1ccc(S(=O)(=O)Nc2ccc3c(c2)C(=O)N(C)CCO3)c(C)c1 | nt | nt | 4 | nt
O=C(Cc1ccccc1)N/N=C/c1ccc(-c2ccc([N+](=O)[O-])cc2)o1 | 4 | 348* | nt | -3
O=C(Nc1cccc(Cl)c1)N(CCCN1CCOCC1)Cc1ccccc1F | 3 | 7 | -10 | 2
CC(=O)NC1C(=O)N(CCN2CCOCC2)c2ccc(C)cc21 (configuration not stated) | 54* | 7 | -9 | 4
COc1ccc(N2C(=O)NC(=O)/C(=C\c3cn(C)c4ccccc34)C2=O)cc1 | 1 | 290* | -7 | 1
O=C(Nc1ccc(Cl)cc1)c1nc[nH]c1C(=O)NCCN(CCNC(=O)c1[nH]cnc1C(=O)Nc1ccc(Cl)cc1)CCNC(=O)c1[nH]cnc1C(=O)Nc1ccc(Cl)cc1 | nt | -222 | -9 | 64*
CCC(=O)c1ccc(OCC(O)CNCCc2ccc(Cl)cc2)cc1 (configuration not stated) | 3 | 1 | 40* | 16
COc1cc(C=NNC(=O)CC#N)ccc1OC/C=C/c1ccccc1 | nt | nt | 68* | nt
Cc1ccc2nc(-c3ccc(SCC(=O)O)nc3)[nH]c2c1 | 0 | 7 | -13 | 55*
CC1(C)C(=O)NCCN1C(=O)c1ccc(Br)cc1 | nt | nt | 4 | nt
CCc1ccc(-c2cc3c(=O)n(Cc4ccc(Cl)cc4)ccn3n2)cc1 | nt | nt | -6 | nt
SMILES | 3CLpro inhibitor | MazF activator | PriA SSB inh | Yp Topo-I inh
O=C(c1ccc(Cn2ccnc2)cc1)N1CCCC[C@H](c2ccc(F)cc2)C1 | nt | nt | 32* | nt
CCCC[N+]12C3C[C@H](C4[C@H](O)[C@]5(C[C@@H]41)c1ccccc1N(C)[C@@H]35)[C@H](CC)[C@H]2O (some centres not stated) | -2 | 3 | 49* | 2
CCN(CC)c1ccc(C(=S)N2CCN(c3ccccc3)CC2)cc1 | -7 | 3 | -22 | 25
Cc1c(OCC(=O)C(C)(C)C)ccc2c(-c3ccccc3)cc(=O)oc12 | -2 | -4 | -24 | 51*
COc1ccc(S(=O)(=O)NC(C)C)c2ccccc12 | nt | nt | 3 | nt
CCOc1ccc(NC(=S)Nc2cccc3ccccc23)cc1 | 3 | -3 | 50* | 9
O=C(CN1CCC[C@H](COCc2ccccc2)C1)Nc1ccc(Br)cc1 | nt | nt | -9 | nt
CC[n+]1c(/C=C/C=C/c2ccc(N(C)C)cc2)sc2ccccc21 | -4 | 4 | 61* | -17
Cc1cc(C)cc(N=c2c([N+](=O)[O-])nn(-c3cccc(Cl)c3)n2O)c1 | -2 | 7 | 36 | -4
CCN(Cc1ccccc1)C(=O)c1oc2ccc(C)cc2c1C | 7 | -6 | -16 | 53*
COC(=O)CSc1ccc2nnc(-c3ccccn3)n2n1 | nt | nt | 77* | nt
Cc1ccc(Cl)cc1C1=CC(=O)C[C@H](c2ccc(F)cc2)C1 | nt | -5 | -4 | 69*
